Test results from PubChem BioAssay (EPA / NIEHS).
Active and inactive are the calls of the source. Rule for the calls: active = hit-call score of the fitted dose curve at least 0.9, where 1 is the maximum; inactive = score below 0.9.

The compounds below were run on Monocyte Chemoattractant Protein-1 (MCP1), CCL2 (gene 6347) (assay: BSK_4H_MCP1: BioMAP Diversity Plus: 4H Assay for Monocyte Chemoattractant Protein-1 (MCP1) Biomarker Activity (AID 2283018)). Conditions: primary human endothelial cells (HUVEC); actives raise or lower the signal.
Experimental: BSK_4H is a cell-based, multiplexed-readout assay that uses umbilical vein endothelium, a human vascular primary cell, with measurements taken at 24 hours after chemical dosing in a 96-well plate.BSK_4H_MCP1 is an assay component measured in the BSK_4H assay. It measures MCP-1 antibody related to regulation of gene expression using ELISA technology.Data from the assay component BSK_4H_MCP1 was analyzed into 1 assay endpoint. This assay endpoint, BSK_4H_MCP1, was analyzed with bidirectional fitting relative to DMSO as the negative control and baseline of activity. Using a type of binding reporter, gain or loss-of-signal activity can be used to understand changes in the signaling as they relate to the gene CCL2. Furthermore, this assay endpoint can be referred to as a primary readout, because this assay has produced multiple assay endpoints where this one serves a signaling function. To generalize the intended target to other relatable targets, this assay endpoint is annotated to the cytokine intended target family, where the subfamily is chemotactic factor.
The levels of cell surface (or secreted, indicated by the prefix "s") biomarker endpoints were measured by ELISA. Overt cytotoxicity to cells in confluent adherent cultures (all systems other than the BT system) was assessed by measuring total protein levels using sulforhodamine B (SRB) staining in parallel cultures at the time of biomarker measurements, indicated as SRB endpoints. For proliferation assays for adherent cell types, individual cell types are cultured at sub-confluence and relative cell numbers quantified by SRB staining at time points optimized for each system (48 h: 3C and CASM3C systems; 72 h: BT and HDF3CGF systems; 96 h: SAg system). SRB was performed by staining cells with 0.1% SRB after fixation with 10% TCA and reading wells at 560 nm.Viability and proliferation of PBMC (T cells) was quantified by Alamar Blue reduction for the SAg and BT systems. For PBMC viability (referred to as PBMC Cytotoxicity within the assay endpoint names), cells were plated (75,000/well in a 96-well plate) and then chemical samples added for 1 h before addition of activators, SEB and TSST-1 (20 ng/mL final concentration each). Cells were incubated for 90 h. Then, Alamar Blue (20 uL/well) (Invitrogen, Cat DAL1100) was added for 6 h, and the plates were read with a fluorescence microplate reader at 546/580 nm (excitation/emission). For PBMC proliferation, cells were plated and activated as above but incubated for only 16 h prior to addition of Alamar Blue. Plates were read after 6 h.

With Cc1c(COC(=O)[C@@H]2[C@H](/C=C(\Cl)C(F)(F)F)C2(C)C)cccc1-c1ccccc1 as the compound, how does the outcome read?
Its outcome is “inactive”.

For CC(C)=CC1C(C(=O)OCc2coc(Cc3ccccc3)c2)C1(C)C (stereo not given), which outcome is on record?
The outcome was “inactive”.

COc1cc(Cl)c(OC)cc1Cl was tested. Which outcome did it give?
Its outcome is “inactive”.

Which AC50 does the source give for CC(C)N1C(=O)N(c2ccccc2)CSC1=NC(C)(C)C here?
The AC50 was 30.4 µM (active).

How did the outcome turn out when CNC(=O)N(C)c1nnc(C(C)(C)C)s1 was run?
The outcome was “inactive”.

CS(=O)(=O)c1cc(C(F)(F)F)ccc1C(=O)c1cnoc1C1CC1 was tested. Which outcome did it give?
Its outcome is “inactive”.

CN=C=S was tested. Which outcome did it give?
Its outcome is “inactive”.

For CN/C(=N\[N+](=O)[O-])NCc1cnc(Cl)s1, which outcome is on record?
Its outcome is “inactive”.

Cc1cnc(C2=NC(C)(C(C)C)C(=O)N2)c(C(=O)O)c1 (stereo not given) was tested. Which outcome did it give?
Its outcome is “inactive”.

Which outcome does the source give for CC1(C)C(C(=O)OC(C#N)c2cccc(Oc3ccccc3)c2)C1(C)C (stereo not given) here?
The outcome was “inactive”.

How did the outcome turn out when CC(C)N1C(=O)c2ccccc2NS1(=O)=O was run?
Its outcome is “inactive”.

How did the outcome turn out when CC(C)Nc1nc(Cl)nc(NC(C)C)n1 was run?
Its outcome is “inactive”.

How did the outcome turn out when CCCN(CC)CC1COC2(CCC(C(C)(C)C)CC2)O1 (stereo not given) was run?
The outcome was “inactive”.

For CNC(=O)Oc1cccc2ccccc12, which outcome is on record?
The outcome was “inactive”.

With O=P(O)(O)CCCl as the compound, how does the outcome read?
Its outcome is “inactive”.

With COc1cc(OC)nc(NC(=O)NS(=O)(=O)c2ncccc2OCC(F)(F)F)n1 as the compound, how does the outcome read?
The outcome was “inactive”.

With CCOc1cc(C(C)(C)C)ccc1C1COC(c2c(F)cccc2F)=N1 (stereo not given) as the compound, how does the AC50 read?
The AC50 was 18.5 µM (active).

Which AC50 does the source give for Cc1ccc(N=CN(C)C=Nc2ccc(C)cc2C)c(C)c1 here?
The AC50 was 31.4 µM (active).

For CCOP(=O)(OCC)Oc1nc(Cl)c(Cl)cc1Cl, which outcome is on record?
The outcome was “inactive”.

How did the outcome turn out when CCCCC(C#N)(Cn1cncn1)c1ccc(Cl)cc1 (stereo not given) was run?
Its outcome is “inactive”.

For Nc1c(Cl)c(Cl)nc(C(=O)O)c1Cl, which outcome is on record?
Its outcome is “inactive”.

Which outcome does the source give for CCOc1nc(C(Cl)(Cl)Cl)ns1 here?
Its outcome is “inactive”.

How did the outcome turn out when O=C(Nc1ccccc1-c1ccc(Cl)cc1)c1cccnc1Cl was run?
Its outcome is “inactive”.

COP(=O)(OC)O/C(C)=C/C(=O)N(C)C was tested. Which outcome did it give?
Its outcome is “inactive”.

CCCCOCN(C(=O)CCl)c1c(CC)cccc1CC was tested. Which AC50 did it give?
Its AC50 is 25.6 µM (active).

With COC(=O)NC(=S)Nc1ccccc1NC(=S)NC(=O)OC as the compound, how does the AC50 read?
Its AC50 is 5.32 µM (active).

How did the outcome turn out when CC(C)C1(C)N=C(c2ncccc2C(=O)O)NC1=O (stereo not given) was run?
The outcome was “inactive”.

How did the outcome turn out when CCNC(=O)NC(=O)C(C#N)=NOC was run?
Its outcome is “inactive”.

For CC1(C)CON(Cc2ccccc2Cl)C1=O, which outcome is on record?
Its outcome is “inactive”.

Which outcome does the source give for CC1(C)CCC(=Cc2ccc(Cl)cc2)C1(O)Cn1cncn1 (stereo not given) here?
Its outcome is “inactive”.

How did the outcome turn out when N#Cc1c[nH]cc1-c1cccc2c1OC(F)(F)O2 was run?
The outcome was “inactive”.

For O=c1n(Cl)c(=O)n(Cl)c(=O)n1Cl, which outcome is on record?
Its outcome is “inactive”.

How did the outcome turn out when CCC(C)n1c(=O)[nH]c(C)c(Br)c1=O (stereo not given) was run?
Its outcome is “inactive”.

For COCC(C)N(C(=O)CCl)c1c(C)csc1C (stereo not given), which outcome is on record?
The outcome was “inactive”.

How did the outcome turn out when C=CCOC(=O)C(C)(C)OC(=O)c1cc(-n2c(=O)cc(C(F)(F)F)n(C)c2=O)ccc1Cl was run?
Its outcome is “inactive”.

With Cn1c(-c2ccccc2)cc(-c2ccccc2)[n+]1C as the compound, how does the outcome read?
Its outcome is “inactive”.

With CC(C)(C)C(=O)C(Oc1ccc(Cl)cc1)n1cncn1 (stereo not given) as the compound, how does the outcome read?
The outcome was “inactive”.

COc1ccc(-c2ccccc2)cc1NNC(=O)OC(C)C was tested. Which outcome did it give?
The outcome was “inactive”.

With CCCCC(O)(Cn1cncn1)c1ccc(Cl)cc1Cl (stereo not given) as the compound, how does the outcome read?
Its outcome is “inactive”.

How did the outcome turn out when Nc1c(Cl)c(F)nc(OCC(=O)O)c1Cl was run?
Its outcome is “inactive”.
